23 molecules from PubChem BioAssay (NCATS) can be followed below.

Inconclusive results are not listed. Calls of active or inactive are those of the source. Calls come from the whole dose curve; as a rule, active = well fitted inhibition curve with a large enough effect; inconclusive = small, poorly fitted or top-dose-only effect; inactive = flat fitted curve, though single readings scatter.

What all share (test): qHTS profiling for inhibitors of Plasmodium falciparum proliferation (AID 504749); note: nearly all actives have a fitted effect of over 60% in size
Details in all cases: P. falciparum in erythrocytes, SYBR Green DNA, 72 h; series mostly up to 28.7 µM

One experiment has as its system FAB9. An outline of the steps: (§1)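 SYBR Green fluorescence (ex 485 nm, em 535 nm) reports parasite DNA after 72 h compound exposure of infected red cells at 0.3% parasitemia, 2.5% hematocrit; signal normalized to 0.29 uM artemisinin and vehicle wells.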
The subject of a further experiment is GB4. An outline of the steps:
as §1

In the next experiment the test system is HB3. An outline of the steps: as §1
In another experiment the test system is ICS. An outline of the steps: as §1
A further experiment has as its system JCK. The method in brief: as §1
The subject of the next experiment is N140. The method in brief:
as §1

The subject of the next experiment is P93_24. The method in brief:
as §1

For the next experiment, the system named is P94_40. An outline of the steps:
as §1

Another experiment relates to PAD. An outline of the steps: as §1
For a further experiment, the system named is PC15. The method in brief:
as §1
Potency is the fitted concentration of half-maximal effect.

Take `Clc1ccc(Cl)cc1`: the Potency result with FAB9, in the experiment on GB4, with HB3, with ICS, in the experiment on JCK and in the experiment with N140 was “inactive” in each case. For the same molecule, the Potency result with P93_24, in the experiment on P94_40, in the experiment on PAD and in the experiment with PC15 was “inactive” in each case.
On to `O=C1C2CC=CCC2C(=O)N1SC(Cl)(Cl)Cl` (stereo not given), for which the Potency result in the experiment with FAB9, with GB4, in the experiment with HB3, with ICS, in the experiment with JCK and with N140 was “inactive” in each case. Also, the Potency result with P93_24, with P94_40, in the experiment with PAD and with PC15 was “inactive” in each case.
Take `[O]=[Cd]`: the Potency entry in the experiment with FAB9, with GB4, with HB3, in the experiment with ICS, with JCK and in the experiment with N140 was “inactive” each time. Further, the Potency entry in the experiment on P93_24, in the experiment on P94_40, with PAD and in the experiment with PC15 was “inactive” throughout.
Regarding `CC(N)Cc1ccc(O)cc1` (stereo not given), the Potency entry in the experiment with FAB9, in the experiment with GB4, with HB3, in the experiment with ICS, in the experiment on JCK and with N140 was “inactive” in each case. Also, the Potency entry in the experiment on P93_24, in the experiment with P94_40, with PAD and in the experiment on PC15 was “inactive” each time.
Regarding `CC(Cc1ccccc1)NC=O` (stereo not given), the Potency result in the experiment on FAB9, in the experiment on GB4, in the experiment on HB3, with ICS, in the experiment with JCK and in the experiment with N140 was “inactive” each time. Further, the Potency result in the experiment with P93_24, in the experiment on P94_40, in the experiment on PAD and in the experiment on PC15 was “inactive” each time.
Take `CCOC(=O)c1ccccc1C(=O)OCC`: the Potency result in the experiment on FAB9, with GB4, in the experiment with HB3, in the experiment with ICS, in the experiment with JCK and in the experiment with N140 was “inactive” throughout. For the same molecule, the Potency result in the experiment on P93_24, in the experiment with P94_40, in the experiment with PAD and in the experiment with PC15 was “inactive” throughout.
Take `CNC(C)C(O)c1ccc(O)cc1` (stereo not given): the Potency entry with FAB9, in the experiment on GB4, with HB3, in the experiment with ICS, in the experiment on JCK and in the experiment with N140 was “inactive” each time. Further, the Potency result in the experiment with P93_24, in the experiment with P94_40, in the experiment with PAD and in the experiment on PC15 was “inactive” in each case.
`N#CN`: the Potency result in the experiment on FAB9, with GB4, with HB3, in the experiment with ICS, with JCK and in the experiment with N140 was “inactive” each time. Moreover, the Potency entry in the experiment on P93_24, in the experiment on P94_40, with PAD and with PC15 was “inactive” in each case.
For `O=C(NCNC(=O)NC1C(=O)NC(=O)N1CO)NC1C(=O)NC(=O)N1CO` (stereo not given), the Potency entry in the experiment on FAB9, in the experiment with GB4, with HB3, with ICS, in the experiment on JCK and in the experiment on N140 was “inactive” each time. Also, the Potency entry in the experiment with P93_24, in the experiment on P94_40, with PAD and in the experiment on PC15 was “inactive” each time.
As for `O=CC=O`, the Potency entry with FAB9, with GB4, with HB3, with ICS, in the experiment with JCK and with N140 was “inactive” throughout. Besides, the Potency entry in the experiment on P93_24, with P94_40, in the experiment on PAD and with PC15 was “inactive” throughout.
With `Oc1cccc[c]1[Hg][Cl]`, the Potency in the experiment with FAB9 is 10 µM (active); with GB4, 4.26 µM (active); with HB3, 10 µM (active); with ICS, 5.01 µM (active); with JCK, 12.6 µM (active); with N140, 5.01 µM (active). For the same molecule, the Potency is 6.31 µM (active) in the experiment with P93_24, 5.01 µM (active) in the experiment on P94_40, 5.62 µM (active) in the experiment with PAD and 10 µM (active) with PC15.
As to `O=C1CN(O)C(c2ccccc2)=c2cc(Cl)ccc2=N1`, the Potency entry in the experiment on FAB9, in the experiment with GB4, in the experiment with HB3, with ICS, in the experiment on JCK and with N140 was “inactive” in each case. The Potency entry in the experiment on P93_24, in the experiment on P94_40, with PAD and with PC15 was “inactive” each time.
`C=CCN1CC[C@]23c4c5ccc(O)c4O[C@H]2[C@@H](O)C=C[C@H]3[C@H]1C5`: the Potency result in the experiment on FAB9, in the experiment with GB4, in the experiment on HB3, in the experiment on ICS, in the experiment with JCK and in the experiment on N140 was “inactive” in each case. For the same molecule, the Potency result in the experiment on P93_24, with P94_40, with PAD and with PC15 was “inactive” each time.
With `S=C(S)N1CCNCC1`, the Potency entry in the experiment on FAB9, in the experiment with GB4, in the experiment with HB3, in the experiment on ICS, in the experiment with JCK and in the experiment with N140 was “inactive” in each case. In addition, the Potency result with P93_24, in the experiment on P94_40, with PAD and in the experiment on PC15 was “inactive” throughout.
With `O=C(OCCN1CCCCC1)C(O)(c1ccccc1)c1ccccc1`, the Potency result with FAB9, with GB4, in the experiment with HB3, in the experiment on ICS, in the experiment on JCK and in the experiment on N140 was “inactive” throughout. Moreover, the Potency entry in the experiment with P93_24, with P94_40, in the experiment with PAD and in the experiment on PC15 was “inactive” each time.
Regarding `O=P(O)(O)C(Cl)(Cl)P(=O)(O)O`, the Potency entry in the experiment with FAB9, in the experiment with GB4, in the experiment on HB3, in the experiment on ICS, in the experiment with JCK and in the experiment with N140 was “inactive” in each case. Also, the Potency entry in the experiment with P93_24, in the experiment on P94_40, with PAD and with PC15 was “inactive” each time.
`CC(=O)OO`: the Potency result in the experiment on FAB9, in the experiment with GB4, with HB3, in the experiment on ICS, in the experiment on JCK and with N140 was “inactive” throughout. In addition, the Potency entry in the experiment with P93_24, in the experiment with P94_40, in the experiment with PAD and in the experiment on PC15 was “inactive” each time.
For the molecule `O[C@H]1[C@H]2[C@H](O)CCCN2C[C@H]1O`, the Potency result in the experiment on FAB9, in the experiment with GB4, in the experiment on HB3, in the experiment on ICS, in the experiment with JCK and with N140 was “inactive” each time. Moreover, the Potency result in the experiment with P93_24, in the experiment on P94_40, in the experiment with PAD and with PC15 was “inactive” in each case.
As for `NCC(O)c1cccc(O)c1` (stereo not given), the Potency result in the experiment with FAB9, with GB4, in the experiment on HB3, in the experiment with ICS, in the experiment on JCK and with N140 was “inactive” in each case. The Potency result in the experiment with P93_24, with P94_40, with PAD and in the experiment on PC15 was “inactive” each time.
For `CN1c2ccccc2C(NCCCCCCC(=O)O)c2ccc(Cl)cc2S1(=O)=O` (stereo not given), the Potency result in the experiment on FAB9, with GB4, in the experiment with HB3, in the experiment on ICS, with JCK and in the experiment on N140 was “inactive” each time. The Potency result with P93_24, in the experiment on P94_40, in the experiment on PAD and with PC15 was “inactive” each time.
On to `COc1ccc2c3c1O[C@H]1C(=O)CC[C@H]4[C@@H](C2)N(C)CC[C@]314`, for which the Potency result in the experiment on FAB9, with GB4, with HB3, in the experiment with ICS, in the experiment with JCK and in the experiment with N140 was “inactive” throughout. Also, the Potency result with P93_24, in the experiment with P94_40, in the experiment on PAD and with PC15 was “inactive” throughout.
Turning to `c1ccc2sc(SNC3CCCCC3)nc2c1`, the Potency result in the experiment with FAB9, in the experiment with GB4, in the experiment on HB3, with ICS, in the experiment on JCK and in the experiment with N140 was “inactive” each time. Also, the Potency result in the experiment with P93_24, in the experiment on P94_40, in the experiment with PAD and with PC15 was “inactive” each time.
As to `COC1=CC=C2[C@H]3Cc4ccc(OC)c5c4[C@@]2(CCN3C)[C@H]1O5`, the Potency result in the experiment with FAB9, with GB4, in the experiment with HB3, with ICS, in the experiment with JCK and in the experiment with N140 was “inactive” throughout. The Potency entry with P93_24, in the experiment on P94_40, with PAD and in the experiment on PC15 was “inactive” in each case.
